# Hits are enriched below; roughly 5.4% of the tested compounds scored in any of these assays.
# FMDV antiviral: antivirals against foot and mouth disease virus. FMDV antiviral cell-based qHTS. 410,000 compounds, 1.2% hits. Potency, µM (doses to about 57.9 µM), actives largely listed as inhibitors; calls by dose curve; tested in HEK293T cells; also: read-out not given here; nearly all actives have a fitted effect of over 45% in size
# MARV entry inh: inhibitors of Marburg virus binding or cell entry | Marburg virus pseudotyped entry inhibition, cell reporter | Potency, µM (titrated, usually from 37.8 µM), usual class: inhibitors | 300,000 compounds, 1.8% hits; calls by dose curve; tested in HEK293 cells
# LASV entry inh: Lassa virus entry inhibition. 300,000 compounds, 1.2% hits. Potency, µM (titrated, usually from 37.9 µM), usual class: inhibitors. Lassa virus pseudotype entry inhibition, cell reporter. AID 540256; calls by dose curve; tested in HEK293 cells; also: nearly all actives have a fitted effect of over 50% in size
# Sm TGR inh: inhibitors of Schistosoma mansoni thioredoxin glutathione reductase; Potency, µM (doses to about 114 µM), hits mostly inhibitors; 360,000 compounds, 3% hits; purified TGR, DTNB reduction, TNB absorbance 405 nm; active = well fitted inhibition curve with a large enough effect; inconclusive = small, poorly fitted or top-dose-only effect; inactive = no such curve, though single readings can be large or run the other way; also: nearly all actives have a fitted effect of over 60% in size
#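 First, TGR (20 nM dispensed) and NADPH were mixed with compound. Second, a 15 min room-temperature incubation followed. Third, further NADPH and then DTNB were added to start the reaction. Finally, TNB absorbance was monitored kinetically.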
# VACV Venus inh: vaccinia inhibition (Venus reporter). 330,000 compounds, 0.46% hits. Vaccinia virus Venus reporter expression, fluorescence. Potency, µM (doses to about 36.5 µM), actives largely listed as inhibitors; calls by dose curve; tested in A549 cells; also: nearly all actives have a fitted effect of over 30% in size
# Vaccinia mCherry: vaccinia inhibition (mCherry reporter); Vaccinia virus mCherry reporter infection, fluorescence; Potency, µM (doses to about 36.5 µM), actives largely listed as inhibitors; 310,000 compounds, 0.63% hits; calls by dose curve; tested in A549 cells; also: nearly all actives have a fitted effect of over 35% in size
# Numbers stand for hits; – = inactive; ? = inconclusive; · = no result shown.
SMILES,FMDV antiviral,MARV entry inh,LASV entry inh,Sm TGR inh,VACV Venus inh,Vaccinia mCherry
Cc1nn(C)cc1CN1CCOc2ccc(CN3CCC(Oc4cccnc4)CC3)cc2C1,–,·,·,·,–,–
O=C(NC(=S)Nc1cccc(F)c1)c1cccc([N+](=O)[O-])c1,–,·,·,20µM,–,–
COc1cc(/C=C/c2nc(C#N)c(N3CCCCCC3)o2)cc(OC)c1OC,–,?,?,–,–,–
COc1ccc(-c2nc3ccccc3n3c(-c4ccccc4)c4c(=O)n(C)c(=O)n(C)c4c23)cc1,–,–,?,–,–,–
Cc1ccc(-n2nc(C)c(C(=O)Nc3cccc(C(=O)NC4CC4)c3)n2)c(C)c1,28µM,·,·,–,·,·
O=C(c1ccco1)N1CCN(C2CC(=O)N(c3ccc(C(F)(F)F)cc3)C2=O)CC1 (stereo unspecified),–,–,–,50µM,–,–
CC(C)CCn1c(SCC(=O)Nc2ccccc2C(F)(F)F)nc2nccnc2c1=O,–,·,·,22µM,·,·
N#CC1=C(N)SC(N)=C(C#N)C1c1ccnc2ccccc12,–,–,–,?,–,–
O=C(Nc1ccc2ccccc2c1)c1onc2c1CCCC2,–,–,5.62µM,–,?,–
Cc1ccc(C(=O)Nc2onc3c2CCCC3)cc1,8.91µM,?,?,–,–,–
COC(=O)c1c(NC(=O)C2COc3ccccc3O2)sc2c1CCN(C(C)=O)C2 (stereo unspecified),35µM,–,?,–,?,?
CCN(CC)S(=O)(=O)c1cccc(-c2nnc(SCCCC(=O)c3ccccc3)o2)c1,?,?,?,–,·,·
Cc1ccc(C(=O)C2=C(O)C(=O)N(CCN3CCOCC3)C2c2ccccn2)o1 (stereo unspecified),·,–,·,44.7µM,·,·
Nc1nc(-c2ccccc2)[nH]c(=O)c1N=O,–,·,·,–,13µM,?
O=C(CSc1nc2ccc([N+](=O)[O-])cc2[nH]1)NC1CCCCC1,?,?,–,–,·,·
O=C(CCC1CCCN(C(=O)CCC(F)(F)F)C1)NCc1ccc(F)c(F)c1 (stereo unspecified),–,–,–,–,–,–
CC1CCN(C(=O)CSc2c(C(C)C)cnc3c2c(=O)n(C)c(=O)n3C)CC1,?,·,–,–,–,–
O=C(CCC1CCCN(C(=O)c2ccc3c(c2)OCCO3)C1)NCc1ccccc1F (stereo unspecified),–,?,–,–,–,–
C=CCNC(=S)Nc1cccc([N+](=O)[O-])c1,–,·,·,32µM,–,?
N#Cc1c(-c2ccccc2)nc(-c2ccccc2)[nH]c1=O,–,–,–,–,–,–
CC(C)CCn1c(/C=C/c2ccccc2)nc2ccccc21,–,?,–,–,–,–
C/C(=C\c1ccc(N)cc1)c1nc2ccccc2[nH]1,–,·,·,–,·,·
O=C(/C=C/c1ccc([N+](=O)[O-])cc1)NCc1ccccn1,–,–,–,–,–,–
Brc1ccc(CN2C3=NCCCN3c3ccccc32)cc1,?,10.3µM,?,–,·,·
CC(C)(C)c1ccc(CN2C3=NCCCN3c3ccccc32)cc1,?,2.59µM,?,–,?,?
SMILES,FMDV antiviral,MARV entry inh,LASV entry inh,Sm TGR inh,VACV Venus inh,Vaccinia mCherry
COc1ccc(Cn2c(CO)cnc2SCc2cccc(C)c2)cc1,–,·,–,–,–,–
O=C(NC(=S)Nc1ccc(CN2CCOCC2)cc1)c1cccc([N+](=O)[O-])c1,–,–,–,89µM,–,–
Cc1ccc(NC(=O)c2cc(S(=O)(=O)NC3CCCCC3)ccc2F)cc1Cl,–,·,–,–,–,?
Cc1ccccc1Cn1ccn(-c2ccc(F)c(F)c2)c(=O)c1=O,–,·,–,–,–,–
COc1ccc(C(=O)N/N=C/c2ccccc2OC(=O)c2ccccc2)cc1,–,13µM,?,–,?,2µM
O=C(NCc1ccccc1Cl)c1cc(=O)[nH]c2ccccc12,–,–,–,50µM,–,–
CCS(=O)(=O)N1CCN(C(=O)c2ccco2)CC1,·,–,–,–,–,–
COc1cccc(-c2ccc(SCC(=O)NCCc3ccccc3)nn2)c1,–,–,–,–,–,–
COc1ccccc1-c1csc2ncnc(Sc3nnnn3C)c12,?,·,·,–,·,·
COc1ccc2c(c1)C[C@@H](C)O[C@]21C(=O)Nc2ccccc21,·,–,·,·,·,·
CCOc1ccc(CCNC(=O)c2ccc(-c3nc(COc4ccc(C)cc4)c(C)o3)cc2)cc1,–,–,·,–,–,–
COc1ccc(C(=O)n2nc(-c3ccco3)nc2N)cc1,–,–,–,32µM,–,–
O=P(C1=C(N2CCOCC2)/C(=C\c2ccccc2)CC1)(N1CCOCC1)N1CCOCC1,·,–,?,45µM,–,–
O=C1c2ccccc2-c2c1cccc2C(=O)N1CCN(C(=O)c2ccco2)CC1,–,–,–,20µM,·,·
Cc1ccc2nc(CCl)[n+]([O-])c(-c3ccccc3)c2c1,28µM,–,–,4.5µM,–,–
Cc1ccc2nc(Cl)c(-c3ccccc3)cc2c1,–,–,?,·,–,–
CN1CCN(Cc2cc(C(C)(C)C)c(O)c(C(C)(C)C)c2)CC1,–,–,–,3.5µM,·,·
O=C(Nc1ccc(F)cc1)Nc1cc(OCC(F)(F)F)cc(OCC(F)(F)F)c1,–,8.9µM,18µM,–,?,10µM
COc1ccccc1CNC(=O)CCCCn1c(=O)c2ccccc2n(CC(=O)Nc2c(C)cc(C)cc2C)c1=O,–,–,–,–,–,–
COc1cc(C(=O)Oc2ccccc2/C=N/NC(=O)c2ccc(C)cc2)cc(OC)c1OC,–,?,8.9µM,–,?,·
COc1ccccc1C(=O)n1nc(-c2ccco2)nc1SC,–,?,–,14µM,–,?
COc1ccc(C(=O)NCc2nnc(SC)n2-c2ccccc2C)c(OC)c1OC,–,·,·,·,–,–
COCCNC(=O)c1sc2nc3n(c(=O)c2c1C)CCC3,–,·,–,–,–,–
O=C(COC(=O)/C=C/c1cccs1)Nc1nc(-c2ccccc2)cs1,–,?,–,22µM,–,–
O=C(CSc1ccc(-c2ccco2)nn1)NCCc1ccccc1,–,–,–,11.2µM,–,–
SMILES,FMDV antiviral,MARV entry inh,LASV entry inh,Sm TGR inh,VACV Venus inh,Vaccinia mCherry
CC(C)Oc1ccc(C(CCN)C2CCCCC2)cc1 (stereo unspecified),–,?,?,–,?,12.6µM
COc1ccccc1CNC(=O)Cn1c(-c2cccs2)cc2cc(F)ccc21,–,·,–,–,–,–
COC(=O)Cc1c(C)c2ccc3c(c2oc1=O)CN(Cc1ccccc1OC)CO3,–,?,–,–,–,–
Cn1nnnc1Sc1ncnc2scc(Br)c12,22.4µM,·,·,·,·,·
CC(=O)N1CCc2c(sc(NC(=O)C3COc4ccccc4O3)c2C(N)=O)C1 (stereo unspecified),–,–,–,–,–,–
CC(=O)NC(Cc1ccc(N(CCCl)CCCl)cc1)C(=O)NCC(=O)NCC(=O)O (stereo unspecified),–,?,?,–,–,–
Cn1nnnc1Sc1ncnc2scc(-c3ccc(F)cc3)c12,15.8µM,8.2µM,4.11µM,–,?,10µM
CC1(C(=O)NS(=O)(=O)c2cccc(Cl)c2)CCN1C(=O)c1cccc2ccccc12 (stereo unspecified),–,·,·,·,–,–
Fc1ccc([C@H]2CCNCC2COc2ccc3c(c2)OCO3)cc1 (stereo partly specified),–,·,·,·,–,–
CCCc1nc2oc3c(NCCCN(C)C)ncnc3c2c2c1CCCC2,–,?,?,–,–,–

# Source: PubChem BioAssay
